Experimental data reported in the supplement of paper PMC12645437, “Orthogonal IMiD-Degron Pairs Induce Selective Protein Degradation in Cells” (ACS Chemical Biology, 2025).
Whole data set: some 8,300 sequences, median “log2 fold change of degron read counts, EGFP-low vs EGFP+ sorted cells (limma voom), compound-induced degradation” near -1.1, cut for the highest 2% near 3.2. The list comes from a sample in which the highest values are over-represented; it also holds similar and randomly drawn sequences.

T1: CRBN, Q96SW2
T1 chain: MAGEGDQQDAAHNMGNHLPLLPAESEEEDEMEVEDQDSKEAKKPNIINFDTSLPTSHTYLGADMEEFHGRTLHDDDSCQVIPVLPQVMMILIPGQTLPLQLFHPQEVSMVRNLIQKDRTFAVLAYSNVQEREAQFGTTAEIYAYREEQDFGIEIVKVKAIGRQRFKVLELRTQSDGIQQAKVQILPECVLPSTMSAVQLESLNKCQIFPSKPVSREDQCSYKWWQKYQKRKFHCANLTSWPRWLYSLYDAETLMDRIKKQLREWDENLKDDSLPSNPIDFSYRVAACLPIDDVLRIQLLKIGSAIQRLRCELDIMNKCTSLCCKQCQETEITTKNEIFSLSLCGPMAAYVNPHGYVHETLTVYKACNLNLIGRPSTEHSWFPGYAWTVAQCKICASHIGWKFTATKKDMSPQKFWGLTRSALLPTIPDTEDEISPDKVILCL


Target: T1, CRBN, Q96SW2
Assay: log2 fold change of degron read counts, EGFP-low vs EGFP+ sorted cells (limma voom), compound-induced degradation; higher = more compound-induced degradation of the degron-EGFP fusion; degrons are variants of IKZF1/3 zinc finger 2; compound dose not given here
Conditions: Jurkat, 18 h
Method: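 Pooled library of 8380 IKZF3 ZF2 degron mutants (positions 146-167 varied within the IKZF3 130-189 degron; only the varied core is printed, flanks not printed) fused to EGFP with IRES-mCherry, lentivirally expressed in Jurkat cells. mCherry+ cells were treated with one IMiD compound for 18 h (dose not stated) and FACS-sorted into EGFP-low and EGFP+ populations. Degron sequences were counted by NGS, and log2FC (EGFP-low vs EGFP+) was estimated by limma voom over 3 biological replicates.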

[1] = compound: compound 19 (5-tert-butyl-thalidomide)
[2] = compound: compound 22 (5-morpholino-thalidomide)
[3] = compound: compound 33 (diphenyl IMiD analogue)
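Also: pooled lentiviral library of zinc finger degron-EGFP fusions in mCherry-positive Jurkat cells, FACS-sorted after compound exposure, with degron abundance counted by next-generation sequencing.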

Row | Sequence | log2 fold change of degron read counts [1] | log2 fold change of degron read counts [2] | log2 fold change of degron read counts [3] | log2 fold change of degron read counts (compound: thalidomide)
1 | FVCNQCGARFTQKGNLLRHIKL [46F_47V_49N_50Q_52G_53A_54R_55F_67L_, Q9UKT9] | -2.15 | -2.17 | -1.37 | -0.598
2 | FRCNQCGHEFTQKGNLLRHIKL [46F_47R_49N_50Q_52G_53H_54E_55F_67L_, Q9UKT9] | -3.26 | -3.83 | -3.1 | -2.88
3 | FDCPICGHIFTQKGNLLRHIKL [46F_47D_49P_50I_52G_53H_54I_55F_67L_, Q9UKT9] | -2.28 | -2.43 | -1.8 | -1.37
4 | LACPICGFWCTQKGNLLRHIKL [46L_47A_49P_50I_52G_53F_54W_55C_67L_, Q9UKT9] | 2.95 | 2.34 | 2.58 | 2.45
5 | FICEQCGAIFTQKGNLLRHIKL [46F_47I_49E_50Q_52G_53A_54I_55F_67L_, Q9UKT9] | -2.04 | -1.4 | -0.144 | -0.929
6 | FMCEICGRLFTQKGNLLRHIKL [46F_47M_49E_50I_52G_53R_54L_55F_67L_, Q9UKT9] | -2.26 | -3.02 | -1.18 | -0.917
7 | FNCPICGHCFTQKGNLLRHIKL [46F_47N_49P_50I_52G_53H_54C_55F_67L_, Q9UKT9] | -2.1 | -3.11 | -1.84 | -2.15
8 | FNCDICGAWFTQKGNLLRHIKL [46F_47N_49D_50I_52G_53A_54W_55F_67L_, Q9UKT9] | -1.24 | -2.06 | -2.22 | -2.05
